# Results published in PubChem BioAssay (Tox21).
# Activity calls are given as the source filed them. Calls come from the whole dose curve; as a rule, active = well fitted curve in the direction sought with a large enough effect in the signal ratio in the repeat runs (not every such curve was filed as active); inconclusive = weak or mixed curves, or effect the other way; inactive = no such curve, though single readings can be large or run the other way; the % refers to the signal ratio.
# Target: Estrogen receptor (Homo sapiens) (UniProt P03372)
# Assay: qHTS assay to identify small molecule antagonists of the estrogen receptor alpha (ER-alpha) signaling pathway (AID 743069)
# Settings: HEK293 ER-alpha-UAS-bla, beta-lactamase ratio, antagonist mode; series mostly up to 69.4 µM; activity, negative = inhibition: at the top concentration
# From the text: National Center for Advancing Translational Sciences [NCATS]
# NIH Chemical Genomics Center [NCGC]
# U.S. Environmental Protection Agency [EPA]
# National Institutes of Environmental Health Sciences [NIEHS]
# National Toxicology Program [NTP]
# U.S. Food and Drug Administration [FDA]
# Estrogen receptor (ER), a nuclear hormone receptor, plays an important role in development, metabolic homeostasis and reproduction. Two subtypes of ER, ER-alpha and ER-beta have similar expression patterns with some uniqueness in both types. Endocrine disrupting chemicals (EDCs) and their interactions with steroid hormone receptors like ER causes disruption of normal endocrine function. To identify the compounds that inhibit ER signaling, an ER-alpha-UAS-bla GripTiteTM cell line (Invitrogen, Carlsbad, CA, USA) containing a beta-lactamase reporter gene under the control of an Upstream Activator Sequence (UAS) stably integrated into HEK293 cells was used to screen the Tox21 10K compound library.
# Tox21 Assay Protocol Summary:
# ER-alpha-bla cells were cultured in assay medium containing 2% charcoal stripped FBS overnight in the culture flasks before the assay was performed. The cells were dispensed at 5,000 cells/5 uL of assay medium per well into black wall/clear-bottom 1536-well plates using a Multidrop Combi (ThermoFisher Scientific, Waltham, MA) dispenser. After the assay plates were incubated at a 37C and 5% CO2 for 4 hr, 23 nL of compounds dissolved in DMSO, positive controls or DMSO only was transferred to the assay plate by a Pintool station (Kalypsys, San Diego, CA), followed by addition of 1 uL of 17beta-estradiol in assay medium using a Flying Reagent Dispenser (Aurora Discovery, San Diego, CA). The plates were incubated at 37C and 5% CO2 for 18 hr. Then 1 uL of LiveBLAzerTM B/G FRET substrate was added using a Flying Reagent Dispenser, the plates were incubated at room temperature for 2 hours, and fluorescence intensity was measured by an Envision plate reader (PerkinElmer, Shelton, CT).
# % is set by controls: 0 for no effect and ±100 for the full control effect; potency is the fitted concentration of half-maximal effect.
# Sequence of Estrogen receptor (Homo sapiens) (P03372 whole entry, looked up): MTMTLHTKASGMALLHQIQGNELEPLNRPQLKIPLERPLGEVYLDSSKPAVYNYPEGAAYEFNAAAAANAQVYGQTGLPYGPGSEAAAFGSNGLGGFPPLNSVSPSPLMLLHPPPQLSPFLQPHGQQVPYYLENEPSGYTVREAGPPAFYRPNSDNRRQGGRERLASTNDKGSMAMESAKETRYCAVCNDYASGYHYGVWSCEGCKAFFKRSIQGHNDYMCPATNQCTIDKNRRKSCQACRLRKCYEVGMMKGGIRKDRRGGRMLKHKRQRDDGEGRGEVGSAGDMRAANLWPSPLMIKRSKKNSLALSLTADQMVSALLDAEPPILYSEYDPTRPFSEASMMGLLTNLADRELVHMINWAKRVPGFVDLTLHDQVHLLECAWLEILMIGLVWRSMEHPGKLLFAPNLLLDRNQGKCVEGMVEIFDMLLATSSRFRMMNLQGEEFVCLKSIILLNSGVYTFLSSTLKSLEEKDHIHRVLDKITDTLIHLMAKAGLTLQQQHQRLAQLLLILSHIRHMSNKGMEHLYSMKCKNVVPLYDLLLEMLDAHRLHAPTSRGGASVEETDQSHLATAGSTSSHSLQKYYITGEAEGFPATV
Structure (SMILES),"activity, negative = inhibition",Potency
C=Cc1cccc(CCl)c1,-14.2% [at 79.1 µM] (inactive),
CCCCN(CCCC)C(=S)[S-].CCCCN(CCCC)C(=S)[S-].[Ni+2],-9.26% (inactive),
O=S(=O)(O)F,11.1% [at 79.1 µM] (inactive),
Cc1cnc2c(C(=O)O)c(Cl)ccc2c1,-2.85% (inactive),
CO/N=C(/C1=NOCCO1)c1ccccc1Oc1ncnc(Oc2ccccc2Cl)c1F,,54.9 µM [inconclusive] (active)
Clc1ccc(C(Cl)(Cl)Cl)cc1Cl,-22.6% (inactive),
CC(C)=CCN1CC[C@@]2(C)c3cc(O)ccc3C[C@@H]1[C@@H]2C,-7.65% (inactive),
Cc1cc2c3c(c1)C(c1ccccc1)=N[C@@H](NC(=O)c1ccncc1)C(=O)N3CC2,-8.28% (inactive),
S=C=NCCc1ccccc1,28.7% (inactive),
ClC(Cl)C(Cl)(Cl)Cl,9.54% (inactive),
CCC1(CC)C(=O)N=C(O)NC1=O,13.4% (inactive),
CCCCc1ccccc1,7.9% (inactive),
CC(C)C(Br)C(=O)NC(N)=O (stereo not given),-4.56% (inactive),
Nc1nc(N)nc(Cl)n1,5.84% (inactive),
COP(=O)(OC)O/C(=C\Cl)c1cc(Cl)c(Cl)cc1Cl,,24.5 µM [inconclusive] (active)
c1ccc(N=NNc2ccccc2)cc1,,21.9 µM [inhibitor] (active)
CCCCCCCc1ccc(O)cc1,-21.4% (inactive),
N#CC(C#N)=NNc1cccc(Cl)c1,,0.692 µM [inconclusive] (active)
CCN(CC)C(=O)N[C@@H]1C=C2c3cccc4[nH]cc(c34)C[C@@H]2N(C)C1,-11.6% (inactive),
C=CC(=C)C,4.34% (inactive),

Structure (SMILES),"activity, negative = inhibition",Potency
CCC1COC(Cn2cncn2)(c2ccc(Cl)cc2Cl)O1 (stereo not given),-12.7% (inactive),
C=CCOC(=O)c1ccccc1N,5.08% [at 79.1 µM] (inactive),
ClC1(Cl)C2(Cl)C3(Cl)C4(Cl)C(Cl)(Cl)C5(Cl)C3(Cl)C1(Cl)C5(Cl)C24Cl (stereo not given),-24.6% (inactive),
O=S1OCC2C(CO1)C1(Cl)C(Cl)=C(Cl)C2(Cl)C1(Cl)Cl (stereo not given),-22.3% (inactive),
CC(C)NCC(O)c1ccccc1Cl (stereo not given),12.1% (inactive),
c1ccc2nc(N3CCNCC3)ccc2c1,39.2% (inactive),
N#Cc1c[nH]cc1-c1cccc2c1OC(F)(F)O2,,13.8 µM [inhibitor] (active)
OCC(Br)CBr (stereo not given),-7.54% [at 79.1 µM] (inactive),
O=C(Cl)c1ccccc1F,10% (inactive),
CC[C@H](C)[C@H]1O[C@]2(C=C[C@@H]1C)C[C@@H]1C[C@@H](C/C=C(\C)[C@@H](O[C@H]3C[C@H](OC)[C@@H](O[C@H]4C[C@H](OC)[C@@H](NC)[C@H](C)O4)[C@H](C)O3)[C@@H](C)/C=C/C=C3\CO[C@@H]4[C@H](O)C(C)=C[C@@H](C(=O)O1)[C@]34O)O2,,30.9 µM [cytotoxic] (active)
CN1[C@@H]2CC[C@H]1CC(O)C2 (stereo not given in full),-7.18% [at 79.1 µM] (inactive),
CC(C)[C@@H](Nc1ccc(C(F)(F)F)cc1Cl)C(=O)OC(C#N)c1cccc(Oc2ccccc2)c1 (stereo not given in full),39.4% (inactive),
Oc1cccc(Cl)c1Cl,30.2% [at 79.1 µM] (inactive),
CN/C(=N\[N+](=O)[O-])NCc1cnc(Cl)s1,18.3% (inactive),
O=[N+]([O-])c1ccc(Cl)c(Cl)c1Cl,6.64% (inactive),
CCCCC/C=C\C/C=C\C/C=C\C/C=C\CCCC(=O)NCC(=O)O,-29.7% [at 6.71 µM] (inactive),
C[C@]12C/C(=C/O)C(=O)C[C@@H]1CC[C@@H]1[C@@H]2CC[C@@]2(C)[C@H]1CC[C@]2(C)O,27% [at 79.1 µM] (inactive),
ClSC(Cl)(Cl)Cl,-5.27% (inactive),
N#CCCl,-76.2% [at 79.1 µM] (inactive),
CCC(C)c1cccc(C(C)CC)c1O (stereo not given),-7.26% (inactive),
